Laboratory results taken from PubChem BioAssay AID2284423 (EPA ToxCast).
Inconclusive results are not listed. Active and inactive are the calls of the source. Rule for the calls: active = hit-call score of the fitted dose curve at least 0.9, where 1 is the maximum; inconclusive = response in the unintended direction; inactive = score below 0.9.

What follows are compounds tested on SRY-box transcription factor 17 (SOX17) Protein Expression, SOX17 (gene 64321) (assay: CCTE_Deisenroth_DEVTOX-GLR_Ecto_SOX17: CCTE's DevTox GLR-Ecto Assay Evaluation of SRY-box transcription factor 17 (SOX17) Protein Expression, Deisenroth Lab).
Method: CCTE_Deisenroth_DEVTOX-GLR_Ecto assay is a cell-based, multiplex-readout assay that uses RUES2-GLR, a human pluripotent cell line, with measurements taken at 48 hours after chemical dosing in a 384-well microplateCCTE_Deisenroth_DEVTOX-GLR_Ecto_SOX17 is 1 of 4 assay components calculated from the CCTE_Deisenroth_DEVTOX-GLR_Ecto assay and it measures an the percentage of cells in an endoderm state. Using a type of inducible fluorescent protein reporter, gain-of-signal activity can be used to understand changes in gene expression with fluorescent microscopy. The percentage of SOX17+ cells are determined by calculating the number of SOX17+ cells divided by the cell count. To generalize the intended target to other relatable targets, this assay component is annotated to the transcription factor intended target family, where the subfamily is SRY-related HMG-box.Data from the assay component CCTE_Deisenroth_DEVTOX-GLR_Ecto_SOX17 was analyzed as 1 assay endpoint. The endpoint is the percent SOX17+ cell population minus the 0.2% DMSO control in the CCTE_Deisenroth_DEVTOX-GLR_Ecto assay. This assay endpoint can be referred to as a secondary readout since this assay has produced multiple assay endpoints where this one serves as a measure of endoderm differentiation.
All assay protocols are aligned to the DevTox GLR-Endo assay workflow. Cells are seeded into 384-well microplates for 24 hours prior to initiating differentiation in defined media for a total duration of 48 hours. A total of two chemical exposures are administered in 24-hour intervals during the 48-hour differentiation period. At the assay termination point, cells are fixed and stained with a fluorescent dye demarcating the nucleus. High-content imaging is used to acquire brightfield and fluorescent channel images across 5 fields per well. Cell identification and mean biomarker fluorescence intensities are calculated with image analysis software to determine the total cell counts for viability assessment and the biomarker expression frequency for each lineage-dependent assay. A typical experimental design tests a 10-point concentration series (1 nM - 200 uM) for 28 compounds in single technical replicate. Assay plate controls include non-differentiated pluripotent cells (baseline control), lineage-specific differentiated cells (differentiation control), and DMSO solvent exposed differentiated cells (solvent control). Experiments typically comprise a minimum of four experimental replicates (n=4).

SMILES | AC50 | outcome
O=c1[nH]cc(F)c(=O)[nH]1 | 32 µM (active) | –
CS(=O)(=O)OCCCCOS(C)(=O)=O | 100 µM (active) | –
CCCC(CCC)C(=O)O | – | inactive
O=C1NC(=O)C(c2ccccc2)(c2ccccc2)N1 | – | inactive
CC1=C(/C=C/C(C)=C/C=C/C(C)=C/C(=O)O)C(C)(C)CCC1 | 171 µM (active) | –
CN(Cc1cnc2nc(N)nc(N)c2n1)c1ccc(C(=O)N[C@@H](CCC(=O)O)C(=O)O)cc1 | – | inactive
CC(C)(c1ccc(O)cc1)c1ccc(O)cc1 | – | inactive
CCN(CC)CCNC(=O)c1c(C)[nH]c(/C=C2\C(=O)Nc3ccc(F)cc32)c1C | 1.14 µM (active) | –
O=C1CCC(N2C(=O)c3ccccc3C2=O)C(=O)N1 (configuration not stated) | – | inactive
O=C1NS(=O)(=O)c2ccccc21 | – | inactive
CC/C(=C(/CC)c1ccc(O)cc1)c1ccc(O)cc1 | – | inactive
CC1=C(/C=C/C(C)=C/C=C/C(C)=C\C(=O)O)C(C)(C)CCC1 | 183 µM (active) | –
